Assay results as given in PubChem BioAssay (EPA / NIEHS).
A structure can be active in one record and inactive in another. Active and inactive are the calls of the source. The calls were made as follows: active = hit-call score of the fitted dose curve at least 0.9, where 1 is the maximum; inactive = score below 0.9.

How the values were obtained:
[1] = read-out: Cyclin D2 (CCND2), CCND2 (gene 894); experiment: LTEA_HepaRG_CCND2: Life Technologies and Expression Analysis (LTEA) Assay for Cyclin D2 (CCND2) using HepaRG (AID 2283449); details: mRNA level, 48 h; actives raise or lower the signal;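 also: CCND2 transcript measured by TaqMan qRT-PCR and normalised to three housekeeping genes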
Method in brief: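 HepaRG, 48 h dosing, 8-pt half-log curve from 100 uM, 0.5% DMSO; duplicate wells. Readout: CCND2 transcript by microfluidic qRT-PCR, housekeeping-normalised; bidirectional fit vs DMSO baseline.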

[2] = read-out: Cyclin Dependent Kinase Inhibitor 1A (CDKN1A), CDKN1A (gene 1026); experiment: LTEA_HepaRG_CDKN1A: Life Technologies and Expression Analysis (LTEA) Assay for Cyclin Dependent Kinase Inhibitor 1A (CDKN1A) using HepaRG (AID 2283450); details: mRNA level, 48 h; actives raise or lower the signal
Method in brief: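 Expression quantified by Fluidigm qRT-PCR with ACTB, GAPDH and POLR2A normalization, fitted bidirectionally against 0.5% DMSO. Cells: HepaRG, plated 48 h then treated 48 h in serum-free induction medium, top concentration 100 uM with half-log dilutions.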

[3] = read-out: Cyclin D1 (CCND1), CCND1 (gene 595); experiment: LTEA_HepaRG_CCND1: Life Technologies and Expression Analysis (LTEA) Assay for Cyclin D1 (CCND1) using HepaRG (AID 2283451); details: mRNA level, 48 h; actives raise or lower the signal;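 as to AC50: differentiated human HepaRG liver cells in serum-free induction medium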
Method in brief: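 Expression of CCND1 was quantified by qRT-PCR on Fluidigm arrays using ACTB, GAPDH and POLR2A as reference genes. HepaRG cultures, plated 48 h beforehand, were dosed for 48 h at up to 100 uM (half-log, 8 points) in 0.5% DMSO.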

[4] = read-out: catalase (CAT), CAT (gene 847); experiment: LTEA_HepaRG_CAT: Life Technologies and Expression Analysis (LTEA) Assay for catalase (CAT) using HepaRG (AID 2283452); details: mRNA level, 48 h; actives raise or lower the signal
Method in brief: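 HepaRG cells in serum-free induction medium, 0.5% DMSO vehicle, exposed 48 h in duplicate over 8 half-log concentrations from 100 uM. CAT mRNA measured by qRT-PCR, normalized to ACTB, GAPDH, POLR2A; bidirectional fit versus DMSO.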

[5] = read-out: CFLAR gene, CFLAR (gene 8837); experiment: LTEA_HepaRG_CFLAR: Life Technologies and Expression Analysis (LTEA) Assay for CFLAR gene using HepaRG (AID 2283455); details: mRNA level, 48 h; actives raise or lower the signal
Method in brief: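 qRT-PCR read-out (Fluidigm/TaqMan) of CFLAR mRNA, normalized to three housekeeping genes, in differentiated human HepaRG cells after 48 h chemical exposure; 8-point half-log series from 100 uM in 0.5% DMSO; bidirectional curve fitting versus DMSO.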

[6] = read-out: Forkhead box O1 (FOXO1), FOXO1 (gene 2308); experiment: LTEA_HepaRG_FOXO1: Life Technologies and Expression Analysis (LTEA) Assay for Forkhead box O1 (FOXO1) using HepaRG (AID 2283456); details: mRNA level, 48 h; actives raise or lower the signal
Method in brief: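 HepaRG, 48 h exposure, 8-pt half-log series from 100 uM in 0.5% DMSO, duplicates; Fluidigm qRT-PCR mRNA, housekeeping-normalised; bidirectional fit vs DMSO baseline.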

[7] = read-out: growth arrest and DNA damage 45 (GADD45A), GADD45A (gene 1647); experiment: LTEA_HepaRG_GADD45A: Life Technologies and Expression Analysis (LTEA) Assay for growth arrest and DNA damage 45 (GADD45A) using HepaRG (AID 2283458); details: mRNA level, 48 h; actives raise or lower the signal
Method in brief: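 GADD45A expression was measured by TaqMan qRT-PCR against three housekeeping genes (ACTB, GAPDH, POLR2A) after 48 h treatment of HepaRG cells. Eight-point half-log series up to 100 uM in 0.5% DMSO, run in duplicate.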

[8] = read-out: Forkhead box O3 (FOXO3), FOXO3 (gene 2309); experiment: LTEA_HepaRG_FOXO3: Life Technologies and Expression Analysis (LTEA) Assay for Forkhead box O3 (FOXO3) using HepaRG (AID 2283459); details: mRNA level, 48 h; actives raise or lower the signal
Method in brief: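 qRT-PCR readout of FOXO3 transcript, normalized to three housekeeping genes (ACTB, GAPDH, POLR2A); gain or loss fitted against 0.5% DMSO vehicle. HepaRG cells, 48 h chemical exposure, 8-point half-log series, top 100 uM.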

[9] = read-out: ABC Transporter (ABCB1), ABCB1 (gene 5243); experiment: LTEA_HepaRG_ABCB1: Life Technologies and Expression Analysis (LTEA) Assay for ABC Transporter (ABCB1) using HepaRG (AID 2283460); details: mRNA level, 48 h; actives raise or lower the signal
Method in brief: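 HepaRG, 48 h exposure, 8-pt half-log series from 100 uM, 0.5% DMSO vehicle, duplicates. Readout: ABCB1 transcript by Fluidigm TaqMan qRT-PCR, housekeeping-normalized; bidirectional curve fit vs DMSO baseline.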

[10] = read-out: growth arrest and DNA damage 45 (GADD45B), GADD45B (gene 4616); experiment: LTEA_HepaRG_GADD45B: Life Technologies and Expression Analysis (LTEA) Assay for growth arrest and DNA damage 45 (GADD45B) using HepaRG (AID 2283461); details: mRNA level, 48 h; actives raise or lower the signal
Method in brief: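 Transcript level quantified by Fluidigm TaqMan qRT-PCR with three housekeeping genes for normalization, analyzed for up- or down-regulation against 0.5% DMSO. HepaRG cultures dosed 48 h at eight half-log concentrations up to 100 uM, duplicates.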

[11] = read-out: ABC Transporter (ABCC3), ABCC3 (gene 8714); experiment: LTEA_HepaRG_ABCC3: Life Technologies and Expression Analysis (LTEA) Assay for ABC Transporter (ABCC3) using HepaRG (AID 2283462); details: mRNA level, 48 h; actives raise or lower the signal
Method in brief: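 Transcript level by TaqMan qRT-PCR, normalised to three housekeeping genes, fitted in both directions relative to vehicle. Chemicals tested in duplicate at eight half-log concentrations up to 100 uM for 48 h on HepaRG cells (0.5% DMSO).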

[12] = read-out: ABC Transporter (ABCB11), ABCB11 (gene 8647); experiment: LTEA_HepaRG_ABCB11: Life Technologies and Expression Analysis (LTEA) Assay for ABC Transporter (ABCB11) using HepaRG (AID 2283463); details: mRNA level, 48 h; actives raise or lower the signal
Method in brief: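 HepaRG, 48 h exposure, 8-pt half-log CRC top 100 uM, 0.5% DMSO vehicle, duplicates. Readout: TaqMan qRT-PCR of ABCB11 mRNA, housekeeping-normalized (ACTB/GAPDH/POLR2A). Bidirectional fit vs DMSO baseline.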

[13] = read-out: ABC Transporter (ABCC2), ABCC2 (gene 1244); experiment: LTEA_HepaRG_ABCC2: Life Technologies and Expression Analysis (LTEA) Assay for ABC Transporter (ABCC2) using HepaRG (AID 2283464); details: mRNA level, 48 h; actives raise or lower the signal
Method in brief: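 Endpoint is ABCC2 transcript level from qRT-PCR, normalized to three housekeeping genes and fitted bidirectionally relative to DMSO. Human HepaRG cells received test chemical for 48 h at up to 100 uM (8 points, half-log steps, 0.5% DMSO), duplicate wells.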

[14] = read-out: Broad substrate specificity ATP-binding cassette transporter ABCG2 (Homo sapiens) (UniProt Q9UNQ0); experiment: LTEA_HepaRG_ABCG2: Life Technologies and Expression Analysis (LTEA) Assay for ABC Transporter (ABCG2) using HepaRG (AID 2283465); details: mRNA level, 48 h; actives raise or lower the signal
Method in brief: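 HepaRG, 48 h exposure, 8-pt half-log series from 100 uM, 0.5% DMSO vehicle, duplicates. Readout: ABCG2 transcript by qRT-PCR (Fluidigm array), housekeeping-normalized; bidirectional curve fit relative to DMSO baseline.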

[15] = read-out: ATP-citrate lyase (ACLY), ACLY (gene 47); experiment: LTEA_HepaRG_ACLY: Life Technologies and Expression Analysis (LTEA) Assay for ATP-citrate lyase (ACLY) using HepaRG (AID 2283466); details: mRNA level, 48 h; actives raise or lower the signal
Method in brief: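 qRT-PCR readout of ACLY transcript after 48 h chemical treatment of HepaRG cells; expression normalized to three housekeeping genes. Eight-point half-log series, highest 100 uM, 0.5% DMSO vehicle. Gain or loss fitted against DMSO baseline.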

[16] = read-out: Peroxisomal acyl-coenzyme A oxidase 1 (ACOX1) gene, ACOX1 (gene 51); experiment: LTEA_HepaRG_ACOX1: Life Technologies and Expression Analysis (LTEA) Assay for Peroxisomal acyl-coenzyme A oxidase 1 (ACOX1) gene using HepaRG (AID 2283467); details: mRNA level, 48 h; actives raise or lower the signal
Method in brief: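 HepaRG, 48 h chemical exposure, 8-pt half-log series from 100 uM top, 0.5% DMSO vehicle, duplicates. Readout: ACOX1 mRNA by Fluidigm qRT-PCR, housekeeping-normalized; bidirectional fit vs DMSO baseline.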

[17] = read-out: Alkaline Phosphatase, Placental (ALPP) gene, ALPP (gene 250); experiment: LTEA_HepaRG_ALPP: Life Technologies and Expression Analysis (LTEA) Assay for Alkaline Phosphatase, Placental (ALPP) gene using HepaRG (AID 2283468); details: mRNA level, 48 h; actives raise or lower the signal;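 as to AC50: differentiated human HepaRG liver cells in serum-free induction medium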
Method in brief: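 ALPP transcript level, measured by qRT-PCR and normalized to three housekeeping genes (ACTB, GAPDH, POLR2A), after 48 h dosing of differentiated HepaRG in serum-free induction medium. Top concentration 100 uM with half-log dilutions (8 points, 0.5% DMSO, duplicates); bidirectional fitting relative to DMSO.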

[18] = CEETOX_H295R_TESTO: CeeTox H295R High-throughput Steroidogenesis Assay for Testosterone (TESTO) (AID 2283457); details: actives raise or lower the signal
Method in brief: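 Testosterone secreted into the medium over 48 h by H295R cells (maximum passage 10) was quantified by LC-MS/MS after MTBE extraction. Fitted in both directions against DMSO, with concentrations diluted until MTT viability was ≥70%.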

Measured: AC50

Broad substrate specificity ATP-binding cassette transporter ABCG2 (Homo sapiens), sequence (Q9UNQ0 whole entry, looked up): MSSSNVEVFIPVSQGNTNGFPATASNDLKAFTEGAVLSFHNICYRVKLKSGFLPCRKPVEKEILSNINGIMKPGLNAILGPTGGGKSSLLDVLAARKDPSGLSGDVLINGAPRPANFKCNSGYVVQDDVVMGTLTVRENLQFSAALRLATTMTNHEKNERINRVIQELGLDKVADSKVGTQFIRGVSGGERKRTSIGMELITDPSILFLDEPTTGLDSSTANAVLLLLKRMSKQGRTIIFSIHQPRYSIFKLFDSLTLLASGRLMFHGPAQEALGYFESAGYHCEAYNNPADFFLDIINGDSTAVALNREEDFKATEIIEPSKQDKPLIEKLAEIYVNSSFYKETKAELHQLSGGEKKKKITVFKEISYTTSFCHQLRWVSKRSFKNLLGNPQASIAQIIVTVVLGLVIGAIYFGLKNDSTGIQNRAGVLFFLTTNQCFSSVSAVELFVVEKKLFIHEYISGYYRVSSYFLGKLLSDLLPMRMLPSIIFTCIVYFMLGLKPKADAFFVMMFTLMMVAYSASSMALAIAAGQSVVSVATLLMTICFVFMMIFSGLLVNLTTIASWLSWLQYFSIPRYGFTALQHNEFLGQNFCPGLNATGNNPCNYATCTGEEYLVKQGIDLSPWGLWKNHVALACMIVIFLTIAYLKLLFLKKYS

C=CC1(C)OC(=O)N(c2cc(Cl)cc(Cl)c2)C1=O (configuration not stated)
inactive: [1] | [2] | [3] | [4] | [5] | [6] | [7] | [8] | [10] | [11] | [13] | [15] | [16] | [17]
active: [9] 9.71 µM | [12] 38.3 µM | [14] 11.1 µM

COc1nc(NC(C)C)nc(NC(C)C)n1
active: [9] 9.31 µM
inactive: [1] | [2] | [3] | [4] | [5] | [6] | [7] | [8] | [10] | [11] | [12] | [13] | [14] | [15] | [16] | [17]

CCON=C(CC)C1=C(O)CC(c2c(C)cc(C)cc2C)CC1=O (configuration not stated)
inactive: [1] | [2] | [3] | [4] | [5] | [6] | [18] | [7] | [8] | [10] | [11] | [12] | [15] | [16] | [17]
active: [9] 50 µM | [13] 50 µM

COC(=O)N(OC)c1ccccc1COc1ccn(-c2ccc(Cl)cc2)n1
inactive: [3] | [5] | [8] | [10] | [11] | [13] | [15] | [17]
active: [2] 79 µM | [4] 68.4 µM | [6] 50 µM | [7] 60 µM | [9] 11.6 µM | [12] 38.4 µM | [14] 25 µM | [16] 77.8 µM

O=C(O)c1nc(Cl)ccc1Cl
inactive: [1] | [2] | [3] | [4] | [5] | [6] | [7] | [8] | [9] | [10] | [11] | [12] | [13] | [14] | [15] | [16] | [17]
active: [17] 27.3 µM

CC1COC(Cn2cncn2)(c2ccc(Oc3ccc(Cl)cc3)cc2Cl)O1 (configuration not stated)
inactive: [1] | [5] | [11]
active: [2] 12.7 µM | [3] 83.9 µM | [4] 17.4 µM | [6] 30 µM | [7] 12 µM | [8] 79.2 µM | [9] 81.4 µM | [10] 9.92 µM | [12] 11.2 µM | [13] 34.4 µM | [14] 12.6 µM | [15] 86.7 µM | [16] 50 µM | [17] 10.9 µM
